The whole screen tested about 310,000 compounds, of which about 14,000 (4.5%) showed an effect of 50% or more. The effect is printed as a negative number. Shown is part of a subset that was picked to be rich in strong results.
Biological target: human ether-à-go-go-related gene (hERG) potassium channel (human, UniProt Q12809)
Test: primary screen, population patch clamp on CHO cells stably expressing hERG; higher = less effect of the substance
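Note: peak tail current of the secondary pulse compared with the same well before compound.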

human ether-à-go-go-related gene (hERG) potassium channel, sequence (Q12809 whole entry, looked up): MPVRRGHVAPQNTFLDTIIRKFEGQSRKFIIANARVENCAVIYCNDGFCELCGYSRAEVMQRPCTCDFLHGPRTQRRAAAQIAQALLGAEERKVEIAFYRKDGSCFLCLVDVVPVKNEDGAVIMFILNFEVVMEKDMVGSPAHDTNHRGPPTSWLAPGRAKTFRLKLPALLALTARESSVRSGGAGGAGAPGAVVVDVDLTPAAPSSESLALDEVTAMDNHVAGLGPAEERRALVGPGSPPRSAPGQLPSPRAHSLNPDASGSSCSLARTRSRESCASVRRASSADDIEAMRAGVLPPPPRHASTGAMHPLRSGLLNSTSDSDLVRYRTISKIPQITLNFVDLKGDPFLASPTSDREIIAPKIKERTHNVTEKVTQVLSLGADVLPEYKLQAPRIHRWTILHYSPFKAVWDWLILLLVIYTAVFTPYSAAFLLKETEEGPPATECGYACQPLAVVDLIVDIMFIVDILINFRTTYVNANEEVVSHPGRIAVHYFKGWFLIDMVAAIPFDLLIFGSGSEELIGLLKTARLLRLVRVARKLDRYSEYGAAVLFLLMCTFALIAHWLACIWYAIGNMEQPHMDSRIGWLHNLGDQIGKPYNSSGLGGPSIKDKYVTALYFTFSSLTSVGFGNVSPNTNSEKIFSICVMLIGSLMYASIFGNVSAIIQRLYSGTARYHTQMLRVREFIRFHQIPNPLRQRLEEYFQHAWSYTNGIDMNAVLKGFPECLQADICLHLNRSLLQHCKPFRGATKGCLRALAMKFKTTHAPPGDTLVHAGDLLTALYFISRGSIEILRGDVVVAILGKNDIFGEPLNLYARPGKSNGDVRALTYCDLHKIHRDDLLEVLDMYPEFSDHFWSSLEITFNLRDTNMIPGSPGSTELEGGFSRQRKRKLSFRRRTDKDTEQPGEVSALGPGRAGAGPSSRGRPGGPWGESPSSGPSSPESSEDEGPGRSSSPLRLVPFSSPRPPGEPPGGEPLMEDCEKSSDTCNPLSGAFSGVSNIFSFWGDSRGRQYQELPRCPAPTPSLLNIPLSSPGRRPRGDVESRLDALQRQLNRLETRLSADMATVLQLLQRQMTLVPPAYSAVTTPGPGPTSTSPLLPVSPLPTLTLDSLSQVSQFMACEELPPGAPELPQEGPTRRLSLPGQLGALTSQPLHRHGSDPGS

Row | SMILES | hERG current change (%, negative = inhibition) at 10uM
1 | CCOc1ccc(N2CC(C(=O)Nc3nnc(Cc4ccccc4)s3)CC2=O)cc1 (stereo not shown) | 4.73%
2 | COc1cccc(C2=CC(c3ccc(N(C)C)cc3)n3ncnc3N2)c1 (stereo not shown) | -1.72%
3 | O=C(NCc1cccnc1)NC(=O)c1ccc(Cl)cc1 | 3.09%
4 | Cc1ccc(-n2c3nc(=O)[nH]c(=O)c-3cc3cc([N+](=O)[O-])ccc32)cc1 | -57.6%
5 | CC1CCN(CCOCCSc2ccc(Cl)cc2)CC1.O=C(O)C(=O)O | -72.1%
6 | O=C(CCCCn1c(=O)[nH]c2ccccc2c1=O)NC1CCN(Cc2ccccc2)CC1 | -18.9%
7 | COc1ccc(NC(=O)C2CCN(C(=O)c3cccs3)CC2)cc1 | -12.4%
8 | COc1ccc(C=C(C#N)C#N)c(CSc2ccccn2)c1 | 1.19%
9 | CSCCC(=O)N1CCCC(CNC(=O)c2ccc(-c3ccccc3)cc2)C1 (stereo not shown) | -73.2%
10 | Cc1ccc(CN(C)CC(=O)Nc2ccccc2C(=O)NC2CC2)o1 | -7.18%
11 | NC(=O)c1cccnc1Nc1ccccc1F | 0.0995%
12 | CC(C)CCNC(=O)CN(C(=O)CCC(=O)Nc1nccs1)c1ccc2c(c1)OCCO2 | -4.45%
13 | CCCCC(=O)Nc1ccc(NC(=S)NC(=O)CC)cc1OC | -0.84%
14 | CCOc1cccc(C=NCCc2ccc(OC)c(OC)c2)c1O | 12.4%
15 | CCC(C)NC(=O)CSc1nc2ccccc2c(=O)n1-c1c(C)n(C)n(-c2ccccc2)c1=O (stereo not shown) | 1.66%
16 | CC(C)CCn1c(=O)c2ccccc2n2c(CN(C)Cc3ccccc3)nnc12 | -80.7%
17 | O=C(COc1ccccc1Cl)N1CCCC1 | 5.64%
18 | Clc1ccc(CNc2nc(CN3CCOCC3)nc3scc(-c4ccccc4)c23)cc1 | -9.73%
19 | C=CCc1cc(OC)ccc1OCCN(C)Cc1ccccc1.O=C(O)C(=O)O | -16.6%
20 | Cc1cccnc1NC(=O)c1ccc(S(=O)(=O)N2CCC(C)CC2)cc1 | -12.3%
21 | Cc1noc(C)c1S(=O)(=O)N1CCC(C(=O)N2CCN(c3ccc(F)cc3)CC2)CC1 | -41.4%
22 | COC(=O)CN1C(=O)[C@@H]2[C@H](C1=O)[C@@H]1CC(C(=O)OC)=C[C@@H](C(=O)OC)[C@@H]3C1=C(C(=O)[C@@]3(C)NC(=O)c1ccccc1)[C@@H]2C | -2.29%

Row | SMILES | hERG current change (%, negative = inhibition) at 10uM
23 | CC(C)C[C@H]1CN=C(Nc2ccccc2)N1CCCC1CCCC1 | -65.9%
24 | COc1ccc(NC(=O)C2CCCN(c3cc(C)nc4ncnn34)C2)cc1 (stereo not shown) | -12.5%
25 | COc1cccc2c(C)cc(N3CCCCCC3)nc12 | -52.9%
26 | Cc1ccc(C)c2nc3sc(C(=O)O)cc3cc12 | 20.9%
27 | Cn1c(SCC(=O)Nc2ccc(F)cc2)nnc1-c1cccnc1 | -11.5%
28 | Cc1ccccc1N(CC(=O)NC1CCCC1)C(=O)CS(=O)CC(=O)Nc1ccc2c(c1)OCO2 (stereo not shown) | -8.74%
29 | CCCCCCCN1CCC(=O)N(CCO)CC1 | -54.3%
30 | C[n+]1ccccc1COc1ccc(C(C)(C)C)cc1.Cc1ccc(S(=O)(=O)[O-])cc1 | 2.84%
31 | CCOC(=O)C(CCSC)NC(=O)CN.Cl (stereo not shown) | -6.89%
32 | O=C(NCC1CCN(Cc2cccc(Cl)c2)CC1)Nc1ccc(Cl)cc1 | -76.2%
33 | CCCN1CCC(=O)N([C@H](CSc2ccccc2)Cc2ccccc2)CC1 | -69.6%
34 | CCCOC(=O)c1cccc(NC(=O)c2cccnc2)c1 | -39.7%
35 | Cc1nn(CC(O)Cn2c3c(c4ccccc42)CCN(C)C3=O)c(C)c1Br (stereo not shown) | -17.5%
36 | CCn1c(-c2ccc([N+](=O)[O-])cc2)n[nH]c1=S | 9.07%
37 | CC(O)CNCCCOc1ccc(Cl)cc1C(C)(C)C.O=C(O)C(=O)O (stereo not shown) | -15.9%
38 | CCc1sc(C(=O)N2CCN(c3ccc(F)cc3)CC2)cc1C | -16.3%
39 | COc1ccc(-c2[nH]nc3c2C(c2ccccc2OC(=O)N2CCOCC2)C(C#N)=C(N)O3)cc1 (stereo not shown) | 4.69%
40 | CN(C(=O)CSc1nnc(-c2ccco2)o1)C1CCCCC1 | -7.54%
41 | COc1ccc(Cn2c(CCC(=O)Nc3ccccc3)nc3cccnc32)cc1 | -9.7%
42 | COc1ccc(/C=C2/SC(=S)N(CCCC(=O)Nc3cccc(O)c3)C2=O)cc1 | 9.11%
43 | O=C(N/N=C/c1cccnc1)c1ccc(Cn2cc([N+](=O)[O-])cn2)o1 | -8.7%
44 | O=C(Cc1ccccc1)N/N=C/c1ccc(S(=O)(=O)[O-])o1 | 26.2%

Row | SMILES | hERG current change (%, negative = inhibition) at 10uM
45 | O=C(CN1CCN(C(c2ccccc2)c2ccccc2)CC1)N1N=CCC1c1ccccc1 (stereo not shown) | -50.1%
46 | COc1ccc(S(=O)(=O)N2CCN(CC(=O)Nc3cc(Cl)ccc3Cl)CC2)cc1 | -7.44%
47 | COc1cc(C(=O)Nc2ccc3c(c2)ncn3C(C)(C)C)cc(OC)c1OC | 9.04%
48 | Cc1c(C(=O)N2CCN(c3ccccc3)CC2)sc2ncnc(N3CCN(c4ccccn4)CC3)c12 | -35.1%
49 | Cc1ccc(SCc2ccc(C(=O)NCc3cccnc3)cc2)cc1 | 3.85%
50 | Cc1ccc(C(=O)Nc2ccc3c(c2)CCC3)cc1 | 14.7%
51 | Cc1cccc(NC(=O)c2nc[nH]c2C(=O)N2CCc3ccccc3C2)c1 | 5.13%
52 | COc1ccc(C(=O)Nc2ccnn2C2CCN(Cc3ccc4nonc4c3)CC2)cc1 | -43.1%
53 | COc1ccc(-c2nnc(SCC(=O)NCc3cccs3)n2CC(C)C)cc1 | -15.2%
54 | CC1(c2nnc(Cc3ccccc3)o2)CC(c2ccccc2)=NO1 (stereo not shown) | -18%
55 | Cc1cc(C)c(NC(=O)CSc2nnc(CN3CCOCC3)n2C)c(C)c1 | 13.5%
56 | Cc1cc(=O)oc2cc(OCC(=O)NC3CCN(Cc4ccccc4)CC3)ccc12 | -63.9%
57 | COc1cccc(-c2ccc(NC(=O)C3CCCN(Cc4cnn(C(C)C)c4)C3)cc2)c1 (stereo not shown) | -79.7%
58 | CCOC(=O)C1CCN(C(=O)CSc2ccc(Cl)cc2)CC1 | -32.5%
59 | C=CCn1c(=N)n(CC(O)COc2ccccc2OC)c2ccccc21.Cl (stereo not shown) | -67%
60 | O=C(CSc1nn(-c2ccccc2)c(=S)s1)Nn1cnnc1 | 14.8%
61 | CN(CC(=O)Nc1cccc(F)c1)CC(=O)Nc1cccc([N+](=O)[O-])c1 | -39.7%
62 | Cc1cc(C)c([C@@H]2C[C@H]3CN(C4CCCC4)C(=O)[C@]34CCCN24)c(-n2cccn2)c1 | -80.7%
63 | CCCCn1c(=N)c(S(=O)(=O)c2ccc(Br)cc2)cc2c(=O)n3cccc(C)c3nc21 | 13%
64 | O=C(Nc1cccc(F)c1)c1cccnc1 | 3.96%
65 | COc1ccc(NC(=O)C23CC4CC(C2)CC(n2cnc(Br)n2)(C4)C3)c(OC)c1 | -23.4%
66 | CCc1ccccc1NC(=S)N(CCCN1CCOCC1)Cc1cccs1 | -53.5%

Row | SMILES | hERG current change (%, negative = inhibition) at 10uM
67 | Cc1ccc(-c2csc(=Nc3cccnc3)n2CCCn2ccnc2)cc1C | -70.2%
68 | O=C(/C(Cl)=C/Nc1ccc(Br)cn1)C(F)(F)F | 12.7%
69 | Cc1cc(=O)oc2c3c(cc(OCC(=O)NCc4ccncc4)c12)OC(C)(C)CC3 | -27.7%
70 | Cc1nn(-c2ccccc2)c(C)c1/C=N/NC(=O)c1cc(C(C)(C)C)[nH]n1 | -9.72%
71 | CCCCNC(=O)Nc1c(C(=O)OCC)[nH]c2ccccc12 | 6.83%
72 | CCOc1ccc([N+](=O)[O-])cc1CNCCc1ccccc1.Cl | -45.5%
73 | C/C(=N/NC(=O)C(O)(c1ccccc1)c1ccccc1)c1ccc([N+](=O)[O-])o1 | -71.6%
74 | CC(C)(C)C(=O)Oc1ccc2cc(-c3ccc4ccccc4n3)c(=O)oc2c1 | -10.5%
75 | CC(/C=N/NC(=O)Cc1cccn1C)=C\c1ccco1 | -13.1%
76 | COc1cccc(CNC(=O)CCC2CCCN(Cc3cc4ccccc4o3)C2)c1 (stereo not shown) | -75.6%
77 | O=C(NCc1ccco1)c1cnc2ccccn2c1=O | -3.03%
78 | O=C(NNC(=S)NC(=O)c1ccccc1)c1cccc([N+](=O)[O-])c1 | 22.8%
79 | COCCCn1c(SCC(=O)Nc2ccc(C)cc2)nc2ccccc2c1=O | -2.1%
80 | Nc1nc(NCCOCCO)nc(NCc2ccccc2)c1[N+](=O)[O-] | -1.49%
81 | COCCC(=O)N1CCC(Oc2ccc(C(=O)NCCSC)cc2)CC1 | 13.6%
82 | C=CCn1nnnc1SCC(=O)Nc1cccc(C(F)(F)F)c1 | 9.66%
83 | Cc1ccc(NC(=S)N(CCCN2CCC(C)CC2)Cc2ccco2)cc1C | -70.3%
84 | Cc1csc2nc(O)c(C(=O)NCCCc3ccccc3)c(=O)n12 | -20%
85 | COc1ccccc1CNC(=O)CCC(=O)N1C[C@H]2C[C@@H](C1)c1cccc(=O)n1C2 | -5.65%
86 | COP(=O)(OC)c1nc(-c2ccc(C)cc2)oc1N1CCCCC1 | -10.2%
87 | Cc1ccc(-n2cccn2)c(CN2CCCC(C(=O)c3ccc4c(c3)OCO4)C2)c1 (stereo not shown) | -77.2%
88 | Cc1coc2c(C)c3oc(=O)c(CCC(=O)NCCN4CCOCC4)c(C)c3cc12 | -24.6%

— paper PMC4336329 (PLoS ONE, 2015)
